Results reported in PubChem BioAssay (NCI).
About 83,000 compounds went through this panel and 20% of them were active in at least one assay; those are over-represented in the sample as a whole.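 The test compound was applied at a single concentration to cells in 96-well plates for 48 hours, and percent growth was recorded.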 The source made the active and inactive calls. The calls were made as follows: active = growth percent below 10; inactive = the rest.

system: MDA-MB-468 breast; test: NCI-60 one-dose screen, 48 h (100 = growth as untreated, 0 = no growth, -100 = all killed); conditions: 10 µM unless noted

**Q.** For CCCCC(=O)Nc1ncc(Cc2ccc(Cl)cc2)s1, which growth is on record?
**A.** 26.2% (inactive)

**Q.** With COc1ccc2c(c1)c(-c1nc(-c3c[nH]c4ncccc34)cs1)cn2CCCN1CCCCC1 as the compound, how does the growth read?
**A.** 57.9% (inactive)

**Q.** How did the growth turn out when CCO/C=N/S(=O)(=O)c1cc2c(cc1Cl)NC=NS2(=O)=O was run?
**A.** 98.3% (inactive)

**Q.** COc1ccc2cc(C(=O)N3CCC([C@@H](C)C(=O)NCc4ccc5c(c4)OCO5)CC3)[nH]c2c1 was tested. Which growth did it give?
**A.** 41.1% [50 µM] (inactive)

**Q.** How did the growth turn out when CCOC(=O)c1nnn(Cc2cc(=O)oc3ccc(O)cc23)c1C was run?
**A.** 108% (inactive)

**Q.** How did the growth turn out when COc1ccc(C2=Cc3ccc(OC(C)=O)cc3OC2)cc1 was run?
**A.** 67.4% (inactive)

**Q.** How did the growth turn out when O=C(CCCCl)NNc1nccc(Nc2ccc(S(=O)(=O)Nc3ccncc3)cc2)n1 was run?
**A.** 116% (inactive)

**Q.** How did the growth turn out when CCNCc1ccc(O)c2ncccc12 was run?
**A.** 54.6% (inactive)

**Q.** For CC(C)CCC[C@@H](C)[C@H]1CC[C@H]2[C@@H]3CC[C@H]4C/C(=N/O)CC[C@]4(C)[C@H]3CC[C@]12C, which growth is on record?
**A.** 99% (inactive)

**Q.** For c1ccc(C2NCCNC2c2ccccc2)cc1 (centres undefined), which growth is on record?
**A.** 111% (inactive)

**Q.** With CCOC(=O)c1ccc(NC(=O)c2nc(-c3cc(OC)c(OC)c(OC)c3)n(-c3ccc(Cl)cc3)n2)cc1 as the compound, how does the growth read?
**A.** 107% (inactive)

**Q.** Which growth does the source give for COc1ccc(/C=C2/SC(=O)N(CC(=O)N3CCN(c4cc5c(cc4F)c(=O)c(C(=O)O)cn5C4CC4)CC3)C2=O)cc1 here?
**A.** 108% (inactive)

**Q.** For O=C(Nc1ccc(-n2cc(-c3ccncc3)c(-c3ccc(Cl)c(O)c3)n2)cc1)Nc1ccc(Cl)c(C(F)(F)F)c1, which growth is on record?
**A.** -19.8% (active)

**Q.** Cn1ccnc1C(=O)/C=C/c1ccc(NC(=O)Nc2ccc(F)cc2)cc1 was tested. Which growth did it give?
**A.** 6.47% (active)
